Source: PubChem BioAssay (NCI)
This is part of a sample that, as a whole, favours compounds with a hit. Of some 83,000 tested, about 20% had one in any assay.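 Single-dose data. Exposure time 48 hours. Values below 10 considered active.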 A number with no mark means an inactive call. The source made the active and inactive calls.

What was measured:
Assay in all cases: NCI-60 one-dose screen, 48 h (100 = growth as untreated, 0 = no growth, -100 = all killed)
Settings in all cases: 10 µM unless noted
[1] = test system: SR leukemia
[2] = test system: RPMI-8226 leukemia
[3] = test system: OVCAR-8 ovarian
[4] = test system: OVCAR-5 ovarian
[5] = test system: OVCAR-4 ovarian
[6] = test system: SK-OV-3 ovarian
[7] = test system: IGROV1 ovarian
[8] = test system: OVCAR-3 ovarian
[9] = test system: HS 578T breast
[10] = test system: NCI/ADR-RES ovarian
[11] = test system: T-47D breast
[12] = test system: BT-549 breast
[13] = test system: MDA-MB-435 melanoma
[14] = test system: SW-620 colon
[15] = test system: MCF7 breast
[16] = test system: HCT-116 colon
[17] = test system: HCC-2998 colon
[18] = test system: KM12 colon

SMILES | growth [1] | growth [2] | growth [3] | growth [4] | growth [5] | growth [6] | growth [7] | growth [8] | growth [9] | growth [10] | growth [11] | growth [12] | growth [13] | growth [14] | growth [15] | growth [16] | growth [17] | growth [18]
COc1ccc(-c2nc3ccc(C)cc3c3c2c(=O)n(C)c(=O)n3C)cc1OC | 99.4% | 101% | 107% | 97% | 122% | 109% | 108% | 111% | 74.3% | 92.5% | 106% | 120% | 90% | 103% | 97.7% | 105% | 98.2% | 116%
Cc1cc(O)cc(-c2nn(C)cc2-c2cc(N3CCOCC3)nc(-c3cccnc3)n2)c1 | 15% | 38.2% | 47.1% | 84.6% | 73.1% | 38.5% | 45% | 8.62% (active) | 20.5% | 45.9% | 28.8% | 36.3% | 3.68% (active) | 38.4% | 14.9% | 17.3% | 63% | 28.9%
CCOC(=O)C1=C(c2ccccc2)N=C2N(c3ccccc3)N=C(C(C)=O)N2C1c1ccc(F)cc1 (stereo not given) | 97.1% | 89.3% | 99.3% | 102% | 97.9% | 107% | 96.3% | 105% | 92.1% | 109% | 98.8% | 101% | 102% | 99.9% | 95.1% | 97.8% | 115% | 97.6%
OC1CSSC1Cn1cnc2c(Nc3ccc(OCc4cccc(F)c4)c(Cl)c3)ncnc21 (stereo not given) | -29.9% (active) | -37.5% (active) | 37.4% | 41% | 4.03% (active) | -8.67% (active) | 41.4% | -70.2% (active) | 59.2% | 1.93% (active) | 19.8% | 52.9% | -77.1% (active) | -20.3% (active) | -60.1% (active) | -33.1% (active) | -81.7% (active) | -60.3% (active)
COc1ccc(Nc2ncc(I)c(NCCCNC(=O)C3CCC3)n2)cc1 | 0.641% (active) | 11.4% | 19.3% | 3.96% (active) | 42.2% | -3.33% (active) | -20.8% (active) | -40.4% (active) | 17.1% | 22.2% | 43% | -73.8% (active) | 49.4% | 12.9% | 3.83% (active) | -30.3% (active) | 25.4% | 5.46% (active)
COc1ccc(-c2cc(-c3cccnc3)nc3sc4c(N)c(C(C)=O)c(-c5ccccc5)nc4c23)cc1OC | 75.4% | 53.7% | 84.9% | 89.5% | 90.7% | 110% | 98.5% | 82.4% | 45.6% | 79% | 59.4% | 34.9% | 45.7% | 109% | 65.3% | 67.6% | 80.1% | 76.2%
Oc1ccc(-c2nc3ccc4[nH]ncc4c3c3c2CCCC3)c(F)c1 | -1.33% (active) | 33.2% | 38% | 59.7% | 51.3% | -6.45% (active) | 22.9% | 46.6% | 14.8% | 52% | 33% | 13.9% | -23.3% (active) | 8.41% (active) | 26.8% | 4.73% (active) | 41.4% | 20%
CSc1ccc2c3c(n(CCCn4ccnc4)c(=O)c2c1)-c1ccccc1C3=O | 3.2% (active) | 28.9% | 40.2% | 76.5% | 71.8% | 50.9% | 58.9% | 64.5% | 91.4% | 35.4% | 15.9% | 63.4% | 64.6% | 31.5% | 9.87% (active) | 10.6% | 75.9% | 45.4%
CSc1ccc(N2C(=N)C(=S)N(c3ccc(C)cc3)C2=O)cc1 | 80.3% | 89% | 96.1% | 89% | 96.4% | 81.1% | 103% | 105% | 96% | 106% | 83% | 72.2% | 102% | 103% | 85.4% | 93.7% | 104% | 96.5%
COc1ccccc1/C=C/C(=O)Nc1ccc(F)cc1 | 95% | 85.4% | 100% | 108% | 86.8% | 81.5% | 83.2% | 104% | 104% | 101% | 75.4% | 108% | 94% | 103% | 64.4% | 88.1% | 111% | 91.3%
O=C(C[C@]1(O)C(=O)Nc2ccc(Br)cc21)c1ccco1 | 97.9% | 100% | 98.2% | 106% | 104% | 95.2% | 92.7% | 102% | 102% | 100% | 104% | 109% | 112% | 95.5% | 94.2% | 105% | 115% | 101%
Fc1cccc(-c2nc(-c3c[nH]c4ncccc34)cs2)c1 | 84.3% [100 µM] | 68.4% [100 µM] | 45.3% [100 µM] | 74.9% [100 µM] | 9.43% [100 µM] (active) | 55.9% [100 µM] | 81.5% [100 µM] | 36.1% [100 µM] | 46.5% [100 µM] | 48.1% [100 µM] | 40.5% [100 µM] | 65.6% [100 µM] | 50.4% [100 µM] | 56% [100 µM] | 44.6% [100 µM] | 33.8% [100 µM] | 89% [100 µM] | 56.6% [100 µM]
CS(=O)(=O)Nc1cc(-c2ccc3ncnc(Nc4ccc(F)c(Cl)c4)c3c2)ccc1Cl | 35.1% | 37.4% | 52% | 53.9% | 52.5% | 17.7% | -3.25% (active) | 36.3% | 18.9% | 41.6% | 12.2% | 49.4% | 58.2% | 75.4% | 23.9% | 59.5% | 79.9% | 52.7%
CC(C)C1C2=C(NCCN1C(=O)c1ccncc1)C(C)(C)N(Cc1ccccc1)C2=O (stereo not given) | 89.4% | 112% | 108% | 107% | 111% | 98.9% | 101% | 102% | 109% | 99.4% | 103% | 104% | 104% | 105% | 95.5% | 92.8% | 100% | 97.6%
FC(F)(F)c1[nH]ncc1-c1nc2ccc3[nH]ncc3c2c2c1CCCC2 | -16.6% (active) | 12.3% | 13.7% | 9.73% (active) | 45.8% | -3.29% (active) | -8.57% (active) | 9.88% (active) | -3.07% (active) | 53.7% | 0% (active) | -24% (active) | 32.1% | 7.83% (active) | 1.69% (active) | 1.68% (active) | 5.29% (active) | 11.1%
